Source: ChEMBL document CHEMBL3988442, “University of Dundee, Small-Polar-MMV Screening Library” (2021)

biological target: AMP-activated protein kinase, AMPK (Homo sapiens) (UniProt P54646+O43741+P54619+Q9UGJ0+Q9Y478+Q13131+Q9UGI9); experiment: AMP-dependent Kinase enzyme assay. An in vitro enzyme assay that detects ADP turnover that is directly proportional to AMPK activity. This uses naive AMPK that is activated during the assay with MK-8722; format: functional; design: scale not given: direction of the effect not stated beside the values; settings: 30 µM

Compound	Percent Effect
COc1ccsc1C(=O)NC1CCN(c2cccc(F)c2)CC1	-1.16%
O=C(NCc1nncn1C1CC1)c1ccccc1Oc1cccnc1	-0.563%
Cc1cc(C)n(CC(C)NC(=O)C2(c3ccccc3F)CC2)n1 (stereo not given)	-3.82%
O=C1CN(C(=O)c2cc3c(F)cc(Br)cc3[nH]2)CCN1	8.46%
COCCN(C)Cc1cc(Cl)ccc1OCC(O)CN1CCCCCC1 (stereo not given)	-8.12%
CN1CCN(CC2(O)CCCN(S(=O)(=O)c3cn[nH]c3)CC2)CC1 (stereo not given)	13%
Cc1nc(CN(C)S(=O)(=O)c2ccc(F)cc2Br)no1	1.76%
Cc1oc(-c2ccco2)nc1CN1CCc2cnc(C(C)C)nc2C1	-25.9%
COc1cc(Br)c(CNc2ccn(CCC(N)=O)n2)cc1OC	3.74%
CC(C)n1nccc1CN1Cc2nccn2CC1c1ccccc1 (stereo not given)	-2.65%
Cc1nonc1CN1CC[C@@](O)(C2CCOCC2)[C@H](C)C1	-6.73%
N#Cc1c(N)nc2c(c1C1CCOC1)CCc1cc(O)ccc1-2 (stereo not given)	32%
Cc1ncsc1C(=O)NCCCN1CCCCCC1=O	-10%
C[C@@H]1CN(C(=O)C2(Cn3cccn3)CC2)CC[C@@]1(O)C1CCOCC1	6.2%
O=C(NCCCn1ccnc1)C1COCC(=O)N1Cc1ccccc1 (stereo not given)	3.38%
CCOC(=O)NC1CCCN(c2cncc(Br)c2)C1 (stereo not given)	15.7%
NCC(CO)Cc1ccc(OC(F)(F)F)cc1 (stereo not given)	-4.6%
COc1ncc(NCc2ccc(F)cc2)cc1C(N)=O	5.39%
COc1cccc(CCC(=O)Nc2ccn(C)n2)c1OC	10.3%
COc1cc(F)c(NCc2nc3ccccc3n2C)cc1OC	-46.6%

Compound	Percent Effect
CN(CCCO)Cc1cc(Cl)ccc1OCC(O)CN1CCCCCC1 (stereo not given)	-10.6%
Cc1ccc(C(C(=O)NC(C)(C)CN2CCCC2)N(C)C)cc1 (stereo not given)	-22.5%
Cc1nc(C)c(COc2ccc(S(=O)(=O)N(C)C)cc2)s1	4.6%
NC(=O)CCC1CCCN(Cc2cnc(N3CCCCC3)nc2)C1 (stereo not given)	7.08%
O=C(c1cnccn1)N1CCCC(C2=Nc3ccccc3S(=O)(=O)N2)C1 (stereo not given)	22%
COC(=O)C(NC(=O)c1cc(C)ccc1C)c1cccnc1 (stereo not given)	1.93%
Cn1ccnc1-c1cnn(CC(=O)Nc2ccnn2C)c1	-2.32%
COc1ccc(CC(C)Nc2cccc(SC)c2)cc1 (stereo not given)	-5.64%
CCn1cnnc1CN(C)C(=O)c1cc(COc2cccc(F)c2)[nH]n1	-0.905%
CC(C)OCCCNC(=O)CN1CCN(c2nccs2)C(C)C1 (stereo not given)	13.6%
CN(Cc1nncn1C)C(=O)c1cc(COc2ccccc2)[nH]n1	-7.68%
Cc1noc(CNc2cc3c(cc2Cl)NC(=O)CO3)n1	1.17%
CCCn1ccnc1-c1cccc(NC(=O)[C@H]2CCC(=O)N2)c1	11.3%
CCn1c(C2CCCNC2)nn(CCn2cncn2)c1=O (stereo not given)	-3.33%
CC(O)c1cccc(OCc2ccon2)c1 (stereo not given)	4.94%
Cc1cc(CN2CCC(C3CCN(Cc4cccnc4)CC3)C2)[nH]n1 (stereo not given)	-8.19%
CCc1nc(N)nc(NCCC(=O)N2CCCC2)c1C	4.47%
NS(=O)(=O)c1ccc(NCc2ccco2)c2ncccc12	-2.08%
CCCN1CCC(N2CCC(Cn3cc(C4CC4)nn3)CC2)CC1	2.68%
Cc1cnn(C2CN(CCOc3cccc(C#N)c3)C2)c1	3.61%
